# Columns and labels:
# Test in all cases: DAPPL (digital affinity profiling via proximity ligation, sequencing); 10 mM Tris-HCl pH 7.5, 50 mM NaCl, 1 mM DTT, 4% glycerol, room temperature, 30 min; GST-TFs on glutathione beads, 16-mer random dsDNA library, 0.1% formaldehyde crosslink after washing; high values mean tight binding
# FEV = target: T1, FEV (Homo sapiens, UniProt Q99581 1-238); conditions: protein: recombinant; tags: N-terminal GST; dsDNA, one strand shown
# T1 sequence: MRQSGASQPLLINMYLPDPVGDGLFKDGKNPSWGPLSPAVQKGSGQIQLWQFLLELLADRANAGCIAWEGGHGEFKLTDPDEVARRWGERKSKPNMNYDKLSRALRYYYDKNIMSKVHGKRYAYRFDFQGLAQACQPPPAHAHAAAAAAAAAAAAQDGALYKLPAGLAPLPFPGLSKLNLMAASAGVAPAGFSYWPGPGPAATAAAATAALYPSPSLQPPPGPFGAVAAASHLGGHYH
# How it was run: (§1)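 The binding signal reported is, for every hexamer, its read frequency for a factor over its read frequency for the tag-only sample. Reads came from pools of yeast-expressed, GST-fused human transcription factors on glutathione beads, barcoded with DNA and mixed with that sample, which were incubated with 200 nmole of a random double-stranded 16-mer DNA library in Tris/NaCl/DTT/glycerol buffer at room temperature for 30 min. After washing, the pools were crosslinked with 0.1% formaldehyde, proximity-ligated with BsaI/T4 ligase for 1 h at 37 °C, PCR-amplified and sequenced on an Illumina NextSeq500.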
# ETV5 = ETV5 (Homo sapiens, UniProt P41161 1-510); conditions: protein: recombinant; tags: N-terminal GST; dsDNA, one strand shown
# How it was run: as §1
# HSF1 = HSF1 (Homo sapiens, UniProt Q00613 1-529); conditions: protein: recombinant; tags: N-terminal GST; chain copies: 3; dsDNA, one strand shown
# How it was run: as §1
# SPIC = target: T2, SPIC (Homo sapiens, UniProt Q8N5J4 1-248); conditions: protein: recombinant; tags: N-terminal GST; dsDNA, one strand shown
# T2 sequence: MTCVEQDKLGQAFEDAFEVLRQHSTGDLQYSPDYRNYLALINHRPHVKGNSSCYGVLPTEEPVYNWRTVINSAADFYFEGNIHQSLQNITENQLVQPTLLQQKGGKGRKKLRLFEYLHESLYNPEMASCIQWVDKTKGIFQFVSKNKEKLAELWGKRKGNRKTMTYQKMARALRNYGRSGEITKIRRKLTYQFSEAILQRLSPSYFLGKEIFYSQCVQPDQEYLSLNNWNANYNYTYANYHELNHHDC
# How it was run: as §1
# ELF4 = ELF4 (Homo sapiens, UniProt Q99607 1-663); conditions: protein: recombinant; tags: N-terminal GST; dsDNA, one strand shown
# How it was run: as §1
# ELK4 = target: T3, ELK4 (Homo sapiens, UniProt P28324-2 1-405); conditions: protein: recombinant; tags: N-terminal GST; dsDNA, one strand shown
# T3 sequence: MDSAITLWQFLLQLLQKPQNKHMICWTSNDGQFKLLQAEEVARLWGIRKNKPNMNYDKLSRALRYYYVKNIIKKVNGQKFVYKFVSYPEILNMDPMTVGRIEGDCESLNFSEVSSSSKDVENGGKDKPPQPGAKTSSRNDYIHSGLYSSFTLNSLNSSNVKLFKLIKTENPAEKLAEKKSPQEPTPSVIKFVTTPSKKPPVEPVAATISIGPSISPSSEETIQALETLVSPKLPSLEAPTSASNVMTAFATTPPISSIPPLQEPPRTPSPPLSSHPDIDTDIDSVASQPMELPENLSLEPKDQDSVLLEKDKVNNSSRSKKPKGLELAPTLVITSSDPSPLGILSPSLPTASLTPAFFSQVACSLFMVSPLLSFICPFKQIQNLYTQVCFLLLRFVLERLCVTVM
# How it was run: as §1
# ETV2 = target: T4, ETV2 (Homo sapiens, UniProt O00321 1-342); conditions: protein: recombinant; tags: N-terminal GST; dsDNA, one strand shown
# T4 sequence: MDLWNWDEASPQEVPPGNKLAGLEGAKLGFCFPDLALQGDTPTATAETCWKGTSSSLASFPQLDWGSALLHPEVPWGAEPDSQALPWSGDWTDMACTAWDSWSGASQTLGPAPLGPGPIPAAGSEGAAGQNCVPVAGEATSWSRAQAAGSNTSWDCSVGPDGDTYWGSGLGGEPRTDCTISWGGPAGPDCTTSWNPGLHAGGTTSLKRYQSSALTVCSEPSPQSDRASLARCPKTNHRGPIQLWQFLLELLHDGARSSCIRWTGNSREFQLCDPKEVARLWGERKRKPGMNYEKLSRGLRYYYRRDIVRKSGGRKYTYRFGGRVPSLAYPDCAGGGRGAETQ
# How it was run: as §1
# ELF3 = target: T5, ELF3 (Homo sapiens, UniProt P78545 1-371); conditions: protein: recombinant; tags: N-terminal GST; dsDNA, one strand shown
# T5 sequence: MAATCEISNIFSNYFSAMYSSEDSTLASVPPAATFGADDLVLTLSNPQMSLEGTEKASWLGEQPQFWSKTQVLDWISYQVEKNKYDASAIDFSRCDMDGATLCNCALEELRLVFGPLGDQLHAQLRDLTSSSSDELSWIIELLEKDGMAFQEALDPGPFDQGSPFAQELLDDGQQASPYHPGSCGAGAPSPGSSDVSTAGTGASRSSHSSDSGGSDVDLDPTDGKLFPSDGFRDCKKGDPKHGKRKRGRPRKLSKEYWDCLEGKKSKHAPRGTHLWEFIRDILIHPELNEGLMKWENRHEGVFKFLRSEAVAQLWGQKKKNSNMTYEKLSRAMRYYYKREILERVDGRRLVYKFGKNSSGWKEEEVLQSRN
# How it was run: as §1
# CRX = CRX (Homo sapiens, UniProt O43186 1-299); conditions: protein: recombinant; tags: N-terminal GST; dsDNA, one strand shown
# How it was run: as §1
# ELF4, sequence (Q99607 whole entry): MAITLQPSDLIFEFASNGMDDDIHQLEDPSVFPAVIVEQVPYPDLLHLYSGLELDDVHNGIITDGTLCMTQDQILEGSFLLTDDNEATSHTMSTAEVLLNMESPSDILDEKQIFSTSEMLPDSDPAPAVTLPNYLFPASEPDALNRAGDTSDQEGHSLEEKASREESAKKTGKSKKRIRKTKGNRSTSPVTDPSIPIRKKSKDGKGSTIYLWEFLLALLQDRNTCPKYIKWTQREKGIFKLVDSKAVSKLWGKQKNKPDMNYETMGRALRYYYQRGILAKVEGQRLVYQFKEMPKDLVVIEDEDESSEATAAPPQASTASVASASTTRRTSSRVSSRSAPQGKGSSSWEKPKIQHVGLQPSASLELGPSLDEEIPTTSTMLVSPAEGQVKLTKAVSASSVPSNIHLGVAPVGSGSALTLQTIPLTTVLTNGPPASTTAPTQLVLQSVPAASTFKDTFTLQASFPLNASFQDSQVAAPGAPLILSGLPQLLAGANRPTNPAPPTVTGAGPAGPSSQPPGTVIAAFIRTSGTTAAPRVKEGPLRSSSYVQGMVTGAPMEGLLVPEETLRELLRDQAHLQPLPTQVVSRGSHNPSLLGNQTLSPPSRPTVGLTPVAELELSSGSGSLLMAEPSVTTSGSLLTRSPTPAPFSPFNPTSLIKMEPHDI
# HSF1, sequence (Q00613 whole entry): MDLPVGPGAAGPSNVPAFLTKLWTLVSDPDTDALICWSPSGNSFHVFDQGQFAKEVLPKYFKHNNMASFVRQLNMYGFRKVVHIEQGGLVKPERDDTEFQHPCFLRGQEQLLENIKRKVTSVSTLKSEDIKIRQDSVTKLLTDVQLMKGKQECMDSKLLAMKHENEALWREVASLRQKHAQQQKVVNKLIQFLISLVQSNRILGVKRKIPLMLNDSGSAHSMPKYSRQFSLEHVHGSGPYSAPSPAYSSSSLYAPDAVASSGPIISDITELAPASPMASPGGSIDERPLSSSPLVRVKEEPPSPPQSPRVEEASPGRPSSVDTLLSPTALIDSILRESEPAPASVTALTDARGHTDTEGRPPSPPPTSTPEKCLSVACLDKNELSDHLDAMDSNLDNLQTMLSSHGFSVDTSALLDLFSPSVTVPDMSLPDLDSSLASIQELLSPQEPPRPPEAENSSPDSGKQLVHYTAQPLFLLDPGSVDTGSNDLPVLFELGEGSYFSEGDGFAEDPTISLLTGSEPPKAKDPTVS
# CRX, sequence (O43186 whole entry): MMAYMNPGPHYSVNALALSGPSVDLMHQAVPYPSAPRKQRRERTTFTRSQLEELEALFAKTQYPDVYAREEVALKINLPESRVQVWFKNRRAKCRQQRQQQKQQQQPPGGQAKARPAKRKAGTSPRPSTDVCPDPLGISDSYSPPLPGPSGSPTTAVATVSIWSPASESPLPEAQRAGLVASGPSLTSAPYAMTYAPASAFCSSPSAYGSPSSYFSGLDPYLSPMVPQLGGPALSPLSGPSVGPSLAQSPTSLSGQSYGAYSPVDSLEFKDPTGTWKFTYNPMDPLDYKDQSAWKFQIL
# ETV5, sequence (P41161 whole entry): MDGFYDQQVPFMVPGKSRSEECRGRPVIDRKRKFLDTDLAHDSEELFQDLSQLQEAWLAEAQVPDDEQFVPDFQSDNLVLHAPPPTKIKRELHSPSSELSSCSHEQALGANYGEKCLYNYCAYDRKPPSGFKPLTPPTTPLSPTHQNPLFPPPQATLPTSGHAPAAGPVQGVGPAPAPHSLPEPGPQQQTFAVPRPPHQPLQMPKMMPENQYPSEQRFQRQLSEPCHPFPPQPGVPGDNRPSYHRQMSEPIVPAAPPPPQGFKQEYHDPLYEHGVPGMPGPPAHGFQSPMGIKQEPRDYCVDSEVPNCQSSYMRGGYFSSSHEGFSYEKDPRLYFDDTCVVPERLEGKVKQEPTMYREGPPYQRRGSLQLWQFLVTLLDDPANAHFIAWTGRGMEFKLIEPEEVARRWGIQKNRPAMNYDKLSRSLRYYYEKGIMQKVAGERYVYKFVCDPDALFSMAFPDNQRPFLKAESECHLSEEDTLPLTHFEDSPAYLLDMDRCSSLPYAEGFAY
sequence,measurement,setting,value
CTGGTT,binding signal,FEV,"1.19 fold enrichment (6-mer frequency, TF over GST control)"
same,binding signal,ETV5,"1.36 fold enrichment (6-mer frequency, TF over GST control)"
same,binding signal,HSF1,"1.24 fold enrichment (6-mer frequency, TF over GST control)"
same,binding signal,SPIC,"1.43 fold enrichment (6-mer frequency, TF over GST control)"
same,binding signal,ELF4,"1.33 fold enrichment (6-mer frequency, TF over GST control)"
same,binding signal,ELK4,"1.46 fold enrichment (6-mer frequency, TF over GST control)"
same,binding signal,ETV2,"1.2 fold enrichment (6-mer frequency, TF over GST control)"
same,binding signal,ELF3,"1.22 fold enrichment (6-mer frequency, TF over GST control)"
same,binding signal,CRX,"1.22 fold enrichment (6-mer frequency, TF over GST control)"
